In all, about 310,000 compounds went through this assay and about 18,000 (5.8%) were called active. Inconclusive results (about 22%) are left out. This excerpt belongs to a sample that is enriched for actives. Values without a mark were called inactive. Calls come from the whole dose curve; as a rule, active = well fitted inhibition curve with a large enough effect; inconclusive = small, poorly fitted or top-dose-only effect, or another doubt; inactive = no such curve, though single readings can be large or run the other way.
% is set by controls: 0 for no effect and ±100 for the full control effect; potency is the fitted concentration of half-maximal effect.

The nature of the test: Primary qHTS for delayed death inhibitors of the malarial parasite plastid, 48 hour incubation. Conditions: P. falciparum luciferase growth in erythrocytes; series mostly up to 28.7 µM; activity change, negative = inhibition: at the top concentration. A digest of the protocol:
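Erythrocytes infected with P. falciparum carrying an integrated firefly luciferase reporter (2% hematocrit, 0.1% parasitemia final) were exposed to compounds in RPMI 1640 with 0.5% Albumax at 37 C, 5% CO2. Growth inhibition was scored as reduced luminescence.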
(qHTS replaces the single test concentration by a dilution series.)
With `CCc1cccc(C)c1NC(=O)COC(=O)CC1CCCC1`, the “activity change, negative = inhibition” value was 22.5%.
For the compound `CSCC[C@H](NC(=O)N1CCn2c1nc1ccccc12)C(=O)NC1CCCCC1`, the “activity change, negative = inhibition” value is -18.4%.
Same read-out and setting: for `CSCCC(NC(=O)c1ccco1)C(=O)NCCc1ccc(F)cc1` (configuration not stated) the value was -15.4%.
On the same count and under the same terms, for `COc1ccc(-n2nc(C(=O)Nc3cc(OC)c(OC)c(OC)c3)c3ccccc3c2=O)c(OC)c1` the value was 26.5%; for `O=C(COC(=O)c1cccc(Cl)c1)NC1CCCCCCC1`, -11.6%; for `CCC(CC)C(=O)Nc1c2c(nn1-c1ccc(C)cc1)CS(=O)(=O)C2`, 0.949%.
Turning to `CCC(=O)OCCNc1nc(-c2ccccc2)nc2ccccc12`, the “activity change, negative = inhibition” value was 20.8%.
As for `Cc1ccc(CCN2CC(C(=O)NCCc3ccccc3)CC2=O)cc1` (configuration not stated), the “activity change, negative = inhibition” value is -21.6%.
Regarding `OC(CNCC1CCCO1)Cn1c2ccc(Br)cc2c2cc(Br)ccc21` (configuration not stated), the Potency was 0.586 µM (active).
Consider `O=C(NC1CCCCC1)c1ccc2c(=O)n(CC3CCCO3)c(=O)[nH]c2c1` (configuration not stated), for which the “activity change, negative = inhibition” value is -28.7%.
On the same count and under the same terms, for `CCc1ccccc1NC(=O)c1ccc2snnc2c1` the value was 14.8%.
On the same count and under the same terms, then `O=C(N[C@@H](Cc1c[nH]c2ccccc12)C(=O)O)OCC1c2ccccc2-c2ccccc21`, with 14.7%.
The same measure, in the same setting: then `CCC(=O)Nc1ccccc1C(=O)N1CCN(Cc2ccccc2)CC1`, with -10.3%; and `COC(=O)C1(C)CC1(c1ccccc1)c1ccccc1` (configuration not stated), with -9.84% [at 0.00184 µM].
For `COc1ccc2c(C)cc(SCC(=O)NCC3CCCO3)nc2c1` (configuration not stated), the “activity change, negative = inhibition” value was -1.67%.
With `Cc1ccc(-n2c(Cc3cccs3)nnc2SCC(=O)OC(C)C)cc1`, the Potency was 11.7 µM (active).
For the compound `OCCNc1nc2ccccc2n1-c1ncnc2sc3c(c12)CCC3`, the Potency is 6.57 µM (active).
Same read-out and setting: for `CC(C)c1ccc2c(c1)c(SC(C)(C)C)c(CC(C)(C)C(=O)O)n2Cc1ccc(Cl)cc1` the value was 8.28 µM (active).
As for `CC(OC(=O)CNC(=O)c1ccc(Cl)c([N+](=O)[O-])c1)C(=O)NCc1ccco1` (configuration not stated), the “activity change, negative = inhibition” value was 2.5%.
The same measure, in the same setting: then `CCCOc1ccc(C(=O)NCCc2ccccc2)cc1`, with 252%.
Regarding `CCCc1nc2ccccc2c(=O)n1/N=C/c1ccc(O)c(O)c1`, the “activity change, negative = inhibition” value is 0%.
On the same count and under the same terms, for `COc1cccc(C(=O)Nc2nnc(S(=O)(=O)N3CCCCC3)s2)c1` the value was 11.5%; for `Nc1nnc(SCC(=O)NCC(=O)Nc2ccc(F)c(F)c2F)s1`, 5.81%.
As to `CC(C)C(=O)Nc1cccc(NC(=S)NC(=O)C(c2ccccc2)c2ccccc2)c1`, the Potency was 11.7 µM (active).
Consider `Cc1ccc(S(=O)(=O)c2nnn3c2nc(N2CCN(c4ccccn4)CC2)c2ccccc23)cc1`, for which the Potency is 1.47 µM (active).
In the case of `CC(=O)N1CCN(C(=O)c2cccc(S(=O)(=O)Nc3ccc(C)cc3)c2)CC1`, the “activity change, negative = inhibition” value is -6.33%.
On to `CC(C)c1ccccc1OCC(O)CN(CC(O)COc1cccc2ccccc12)C(C)C` (configuration not stated), for which the Potency was 1.65 µM (active).
Take `Cc1ccc(C)c2[nH]c(=O)c(CN(Cc3cccnc3)C(=S)NCc3ccco3)cc12`: the Potency is 9.28 µM (active).
On to `CCN1CCN(c2ccc(NC(=O)c3cnccn3)cc2)CC1`, for which the “activity change, negative = inhibition” value is 192%.
Same read-out and setting: then `COc1cc(C2NC(=O)NC(c3ccccc3)=C2C(C)=O)c(Br)cc1OCC(N)=O` (configuration not stated), with -7.95%.
As to `CCN(CC)CCn1c2c(c(SCC(=O)Nc3nc4ccccc4s3)nc1=O)CCCC2`, the “activity change, negative = inhibition” value is -4.88%.
Still for that read-out and setting: for `CCCOc1ccc(C(=O)CCC(=O)OC(C)C(=O)Nc2ccc(NC(C)=O)cc2)cc1` (configuration not stated) the value was 20.9%.
The same measure, in the same setting: for `O=C(NCCc1ccc(F)cc1)c1n[nH]c2ccccc12` the value was 62.1%.
Same read-out and setting: then `CCc1ccc(NC(=O)Cn2nnc(C(=O)NCc3ccc(OC)cc3)c2N)cc1`, with 23%; and `Cc1cc(=O)n2nc(N3CCC(C(=O)Nc4c(F)c(F)c(F)c(F)c4F)CC3)sc2n1`, with -2.44%; and `O=C(COC(=O)c1ncc(Cl)c(Cl)c1Cl)NNC(=O)c1ccccc1`, with 27.4%.
As for `COc1ccc(CCNC(=O)CSc2nnc(-c3cccc(F)c3)o2)cc1OC`, the “activity change, negative = inhibition” value is -10.6%.
On the same count and under the same terms, for `COc1ccc(NC(=O)CCCC(=O)c2ccccc2)cc1` the value was 11.9%.
As for `COc1cccc(/C=C/C(=O)OCC(=O)N2CCCc3ccccc32)c1`, the “activity change, negative = inhibition” value was 15%.
For the compound `Cc1cc(C)cc(N(CC(=O)NC2CCCC2)C(=O)CCC(=O)Nc2cc(C)on2)c1`, the “activity change, negative = inhibition” value is -38.6%.
For the compound `COc1ccccc1OCCCC(=O)Nc1ccc2c(c1)OCCO2`, the “activity change, negative = inhibition” value is 15%.
The same measure, in the same setting: then `COc1cc(C(=O)OCC(=O)NC(C)CCc2ccccc2)cc(OC)c1OC` (configuration not stated), with -10.2%; and `CC(OC(=O)Cc1ccc(F)cc1)C(=O)N1CCc2ccccc21` (configuration not stated), with -0.0345%.
As to `O=C(Nc1ccc2c(c1)OCCO2)c1ccc(Cl)c(S(=O)(=O)N2CCCCC2)c1`, the Potency was 6.57 µM (active).
Regarding `COc1cc2c(cc1NC(=O)COC(=O)/C=C/c1ccccc1)oc1ccccc12`, the “activity change, negative = inhibition” value was 19.8%.
Consider `COc1ccc(C(=O)CN2C(=O)NC3(CCc4ccccc43)C2=O)c(OC)c1` (configuration not stated), for which the “activity change, negative = inhibition” value is 10.4%.
As for `CCC(C)NC(=O)CSC1=Nc2ccccc2C2=NC(CCC(=O)NCc3ccco3)C(=O)N12` (configuration not stated), the “activity change, negative = inhibition” value was 0.708%.
Regarding `Cc1cc(C(=O)NC2CCN(Cc3ccccc3)CC2)n[nH]1`, the “activity change, negative = inhibition” value is 9.09%.
Still for that read-out and setting: then `COc1cc(NC(=O)c2ccccc2)c(OC)cc1NC(=O)Cc1ccccc1`, with -22.9%; and `CCN(CC)c1ccc(NC(=O)CN2CCN(c3ccccn3)CC2)cc1`, with -14.4%.
As for `O=C(Nc1ccccc1)N1CCN(C2c3ccccc3-c3ccccc32)CC1`, the Potency was 2.62 µM (active).
As to `CN(CCc1cnn(C)c1)Cc1cn(C)nc1-c1ccccc1F`, the “activity change, negative = inhibition” value was 8.68%.
